Data from PubChem BioAssay (NCI).
This is part of a sample that, as a whole, favours compounds with a hit. Of some 83,000 tested, about 20% had one in any assay.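 Interpretation: 100, growth as untreated; towards 0, rising growth inhibition; 0, no net growth; 0 to -100, cell death. Compounds scoring below 10 were considered active.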 A number with no mark means an inactive call. Calls of active or inactive are those of the source.

What was measured:
Assay in all cases: NCI-60 one-dose screen, 48 h (100 = growth as untreated, 0 = no growth, -100 = all killed)
Conditions in all cases: 10 µM unless noted
SR leukemia = tested on: SR leukemia
RPMI-8226 leukemia = tested on: RPMI-8226 leukemia
OVCAR-8 ovarian = tested on: OVCAR-8 ovarian
OVCAR-5 ovarian = tested on: OVCAR-5 ovarian
OVCAR-4 ovarian = tested on: OVCAR-4 ovarian
SK-OV-3 ovarian = tested on: SK-OV-3 ovarian
IGROV1 ovarian = tested on: IGROV1 ovarian
OVCAR-3 ovarian = tested on: OVCAR-3 ovarian
HS 578T breast = tested on: HS 578T breast
NCI/ADR-RES ovarian = tested on: NCI/ADR-RES ovarian

Compound	growth (SR leukemia)	growth (RPMI-8226 leukemia)	growth (OVCAR-8 ovarian)	growth (OVCAR-5 ovarian)	growth (OVCAR-4 ovarian)	growth (SK-OV-3 ovarian)	growth (IGROV1 ovarian)	growth (OVCAR-3 ovarian)	growth (HS 578T breast)	growth (NCI/ADR-RES ovarian)
COc1ccc(C(=O)NC(=O)Nc2cc3c(cc2F)/C(=C/c2[nH]c(C)c(CCC(=O)O)c2C)C(=O)N3)c(F)c1	26.5%	-2.09% (active)	6.72% (active)	63.1%	80.3%	60.5%	37.4%	36.8%	16.3%	83.9%
Cc1ccc(/C=C2\CN(C(=O)CCN3CCC(=NO)CC3)C/C(=C\c3ccc(C)cc3)C2=O)cc1	-0.19% (active)	-9.83% (active)	20.4%	-8.32% (active)	20.9%	87.8%	-14% (active)	8.71% (active)	6.55% (active)	14.6%
Nc1cccc(-c2nc3sccn3c2-c2ccnc(NCCNS(=O)(=O)c3ccc(C(F)(F)F)cc3)n2)c1	35.4%	61.7%	38.3%	90.5%	43.2%	53.5%	36.3%	53.4%	-15.1% (active)	71.5%
CCOC(=O)c1c(/N=C2\SC(=O)/C(=C\C(=O)OC)N2NC)sc2c1CCN(C(=O)OCC)C2	103%	95.3%	103%	102%	99.1%	109%	102%	106%	103%	103%
O=C1C2(c3ccccc3)C(c3ccccc3)=C(c3ccccc3)C1(c1ccccc1)C1CC=CC12 (stereo not given)	101%	50.2%	87.5%	97.9%	69.5%	96.3%	86.9%	89.5%	106%	90.3%
CC(C)(C)c1[nH]nc2c1C(c1cc3ccccc3[nH]c1=O)Nc1cc(C(=O)Nc3ccc(Cl)cc3)ccc1N2 (stereo not given)	65.4%	42.5%	75.3%	114%	32.5%	90.6%	59.6%	58.4%	52.6%	95.3%
Cc1ccc(-c2csc(NC(=O)CCCCl)n2)cc1	84.4%	82.7%	106%	94.6%	90.7%	105%	95%	101%	105%	101%
CC(=O)OC[C@]12CC[C@H]3[C@@H](C[C@H]4O[C@]45CC=CC(=O)[C@]35C)[C@]1(O)CC[C@@]2(O)[C@@](C)(O)C1CC(C)=C(C)C(=O)O1 (stereo not given in full)	10.4%	-19.6% (active)	7.69% (active)	-24.1% (active)	19.8%	-13.1% (active)	-55.1% (active)	-23.7% (active)	-1.18% (active)	38.9%
CCCCCCCCCCCCCCCCCCNC(=O)[C@H]1CSC(c2ccc(OC)cc2O)N1 (stereo not given in full)	9.44% (active)	73.4%	12%	56%	84.6%	96.4%	60.1%	80.3%	55%	70.8%
Nc1cccc(-c2nc3sccn3c2-c2ccnc(NCCCNS(=O)(=O)c3cccc4ccccc34)n2)c1	38.7%	8.33% (active)	23.5%	92.1%	24.6%	63.1%	36.7%	37.6%	44.7%	38.3%
Brc1cccc(-c2cc(-c3ccc4c(c3)OCCCO4)[nH]n2)c1	41.7% [25 µM]	57.2% [25 µM]	69.3% [25 µM]	63% [25 µM]	68.1% [25 µM]	53.1% [25 µM]	46.8% [25 µM]	48.7% [25 µM]	71.1% [25 µM]	22.1% [25 µM]
COC1=C(OC)C(=O)C(CCCCCCCCCC[P+](c2ccccc2)(c2ccccc2)c2ccccc2)=C(C)C1=O	-27% (active)	-62.5% (active)	-48.3% (active)	3.19% (active)	2.19% (active)	-40% (active)	-31.6% (active)	-34.2% (active)	-58.9% (active)	60.7%
S=C1CC(=S)NC(=S)N1	109%	122%	104%	110%	99%	111%	96.7%	116%	101%	105%
Clc1cccc(-c2cc(-c3ccc4c(c3)OCCO4)[nH]n2)c1	29.3% [25 µM]	21.4% [25 µM]	38.2% [25 µM]	37% [25 µM]	68.3% [25 µM]	45.6% [25 µM]	39.9% [25 µM]	12.8% [25 µM]	47% [25 µM]	3.35% [25 µM] (active)
CC(=O)Nc1scc[n+]1Cc1ccccc1	76.6%	92.2%	99.3%	110%	108%	99.5%	109%	114%	106%	102%
Cn1c(=O)cc(NC(=O)CN2CCN(c3cc4c(cc3F)c(=O)c(C(=O)O)cn4C3CC3)CC2)[nH]c1=O	103%	97.3%	98%	95.9%	96.9%	112%	101%	99.5%	103%	98.1%
COc1ccc(CCNC2=CC(=O)CCC2)cc1OC	85.9%	107%	106%	105%	115%	105%	113%	105%	94.6%	102%
COc1cc(/C=C/C(=O)/C=C/c2cc(OC)c3c(c2)OCO3)cc2c1OCO2	33.6%	-10.5% (active)	95.4%	107%	104%	86.6%	90.3%	34.6%	103%	91.2%
O=C1CS/C(=N\Nc2cc(=O)[nH]c3ccccc23)N1c1ccccc1	77.9%	88.4%	94%	95.6%	97%	107%	89.1%	99.8%	97.1%	91.3%
CNC(=S)NNC(=O)C1CC1	67.5%	98.9%	94.7%	107%	113%	105%	118%	116%	112%	110%
COc1cc(C(=O)/C=C/c2c(C)n([O-])c3ccc(C(F)(F)F)cc3[n+]2=O)cc(OC)c1OC	24.4%	59.6%	8.63% (active)	122%	89.5%	87.3%	111%	-18.9% (active)	119%	75.7%
COc1ccc(-c2nc(-c3nc4cc(C)c(C)cc4[nH]3)cc3c2[nH]c2ccccc23)cc1	-43.7% (active)	-26.3% (active)	36.9%	77.6%	60.6%	109%	66.9%	-4% (active)		41.7%
O=C(N/N=C/C=C\c1ccccc1)C(=O)N/N=C/C=C/c1ccccc1	103%	102%	105%	112%	112%	111%	106%		116%	110%
CN(CCCCCl)P(=O)(OCc1ccc([N+](=O)[O-])o1)C(F)(F)C[C@H](NC(=O)CNC(=O)c1ccc(N=[N+]=[N-])cc1)C(=O)NCCc1ccc(O)cc1 (stereo not given in full)	9.22% (active)	87.3%	107%	123%	95.2%	113%	84.3%	109%		103%
CO[C@H]1NC(=O)N(S(=O)(=O)c2ccc(Cl)cc2)[C@@H]1OC	93.9%	96.1%	106%	111%	108%	102%	124%	108%		110%
CSc1nc2c(c(=O)[nH]1)C(c1ccc(C)cc1)C=C(C(=O)O)N2 (stereo not given)	117%	112%	105%	114%	113%	115%	107%	123%		109%
COc1cccc(/C=C/C(=O)Nc2cc(OC)c3c(c2)OCO3)c1	81.5%	57.1%	105%	89.1%	96.4%	104%	108%	110%	98.8%	93.2%
